Screening results as filed in PubChem.
Rango release inh = inhibition of RanGTP-driven Rango-importin beta dissociation; Potency, µM (top dose mostly 46.1 µM), for inactives: at the highest dose activity change, negative = inhibition; 0.071% of 340,000 active; AID 540253; Biochemical FRET Rango-importin beta, RanGTP-induced dissociation; O95149+P62826; calls by dose curve; note: % of control where 0% means no effect; nearly all actives have a fitted effect of over 45% in size
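Compounds preincubate 5 min with complex of recombinant Rango and importin beta in PBS with 1 mM DTT. Ran (0.6 uM) loaded with 2 mM GTP plus 0.2 uM RCC1 starts dissociation; FRET is recorded 45 min later.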
PKM2 activator = PKM2 (human) enzyme activation. P14618. purified PKM2, Kinase-Glo ATP luminescence, activation; response scale: 0% is enzyme alone, no compound. Potency, µM (series often up to 57.5 µM), for inactives: top-dose activation, actives largely listed as activators. 0.34% of 260,000 active; note: % is set by controls: 0 for no effect and ±100 for the full control effect; nearly all actives have a fitted effect of over 55% in size
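Kinase-Glo luminescence reports ATP generated from ADP (0.1 mM) and PEP (0.5 mM) by purified hPK-M2 after 1 h at room temperature, pH 7.2 imidazole buffer; intermediate enzyme activity allows detecting inhibitors and activators.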
ELG1 DNA repair = blocks ELG1-dependent DNA repair in HEK293T cells | HEK293T ELG1-luciferase reporter, luminescence, 16 h; DNA damage induced by 5-fluorouridine | Potency, µM (series often up to 46.1 µM), for the others: top-dose activity change, negative = inhibition, hits mostly inhibitors | 2.3% of 330,000 active | AID 504467; note: % is set by controls: 0 for no effect and ±100 for the full control effect; nearly all actives have a fitted effect of over 55% in size
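HEK293T cells expressing luciferase-tagged ELG1 (2,000/well) received 5-Fluorouridine plus compound or DMSO for 16 hr at 37 °C. Luciferase was read by ONE-Glo luminescence after 30 min at room temperature.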
Rango complex inh = prevents formation of the Rango-importin beta complex. Rango CFP/YFP FRET sensor + importin beta, 45 min. Potency, µM (highest dose often 92.2 µM), for the others: at the top dose inhibition of complex formation. 0.031% of 340,000 active. Q14974. AID 540263; calls by dose curve;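 note: 0% = DMSO wells and 100% = buffer wells lacking importin beta; nearly all actives have a fitted effect of over 15% in size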
Target sequence (Q14974 whole entry, looked up): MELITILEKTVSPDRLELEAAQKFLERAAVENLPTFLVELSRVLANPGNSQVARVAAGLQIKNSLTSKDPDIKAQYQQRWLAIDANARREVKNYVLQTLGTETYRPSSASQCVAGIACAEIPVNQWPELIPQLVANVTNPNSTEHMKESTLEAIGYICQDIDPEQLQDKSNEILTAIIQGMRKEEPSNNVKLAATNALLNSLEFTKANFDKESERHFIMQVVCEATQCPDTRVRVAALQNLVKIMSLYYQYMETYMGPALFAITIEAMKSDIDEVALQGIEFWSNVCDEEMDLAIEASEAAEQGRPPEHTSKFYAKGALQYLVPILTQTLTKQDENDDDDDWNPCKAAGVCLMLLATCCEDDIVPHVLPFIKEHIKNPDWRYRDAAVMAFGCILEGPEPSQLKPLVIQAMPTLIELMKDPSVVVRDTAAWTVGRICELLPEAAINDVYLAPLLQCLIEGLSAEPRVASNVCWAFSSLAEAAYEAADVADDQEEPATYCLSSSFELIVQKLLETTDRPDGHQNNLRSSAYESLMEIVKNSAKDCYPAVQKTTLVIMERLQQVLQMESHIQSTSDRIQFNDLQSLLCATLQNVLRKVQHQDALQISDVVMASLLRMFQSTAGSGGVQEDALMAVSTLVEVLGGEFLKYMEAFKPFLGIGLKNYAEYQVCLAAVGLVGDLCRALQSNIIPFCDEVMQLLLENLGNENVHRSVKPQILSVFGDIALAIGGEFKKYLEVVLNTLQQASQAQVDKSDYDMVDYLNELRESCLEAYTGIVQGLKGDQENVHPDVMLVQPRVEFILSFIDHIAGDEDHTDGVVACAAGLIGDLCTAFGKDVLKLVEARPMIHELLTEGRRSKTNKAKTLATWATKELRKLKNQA
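Inhibition scored from the CFP 486 nm/YFP 530 nm FRET ratio 45 min after adding 0.125 microM importin beta to 50 nM Rango biosensor preincubated 5 min with compound (room temperature, PBS with DTT, Tween-20, BSA). No-importin wells as positive control.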
Tb PGK inh = T. brucei PGK inhibition; P07378; PGK/GAPDH coupled, Kinase-Glo luminescence, 60 min; Potency, µM (doses to about 57.5 µM), without a hit: at the top dose activity change, negative = inhibition, most hits filed as inhibitors; 0.043% of 380,000 active; note: % is set by controls: 0 for no effect and ±100 for the full control effect; nearly all actives have a fitted effect of over 60% in size
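Recombinant glycosomal PGK reaction used 1,3-bisphosphoglycerate generated in-well by GAPDH (100nM final) in 100mM TEA pH 7.6, 5mM MgCl2, 0.01% Tween-20. After 60 minutes at room temperature, ATP was read by Kinase-Glo Plus luminescence end-point.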
Tb PFK inh = inhibitors of T. brucei phosphofructokinase; O15648; T. brucei PFK, ADP-Glo luminescence; Potency, µM (titrated, usually from 57.5 µM), for inactives: top-dose activity, negative = inhibition, usual class: inhibitors; 0.17% of 330,000 active; AID 485367;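 note: 0% = uninhibited 1x PFK enzyme wells and -100% = no-enzyme wells; nearly all actives have a fitted effect of over 60% in size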
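PFK 1.25 nM, F6P 0.5 mM, ATP 0.1 mM, 0.1 M TEA pH 8.0, 5 mM MgCl2, 0.01% Tween20, 0.1% BSA; 45 min RT. ADP-Glo readout. qHTS titration up to 57 uM; curves fitted, compounds curve-classed.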
The depositor's hits bear a star; i = inactive; ? = inconclusive; · = no result given. This is a sample that favours compounds with a hit; in the whole collection about 2.4% have one here. Unless noted, calls come from the whole dose curve; as a rule, active = well fitted curve in the direction sought with a large enough effect; inconclusive = small, poorly fitted or top-dose-only effect, or another doubt; inactive = no such curve, though single readings can be large; an effect the other way counts as inactive or inconclusive. Potency is the fitted concentration of half-maximal effect.

SMILES	Rango release inh	PKM2 activator	ELG1 DNA repair	Rango complex inh	Tb PGK inh	Tb PFK inh
Cc1noc(C)c1S(=O)(=O)N(C)C[C@H]1Oc2ccc(NS(=O)(=O)c3ccc(F)cc3)cc2C(=O)N([C@H](C)CO)C[C@@H]1C	3%	·	5.8µM*	-3%	-5%	-7%
CCc1cccc(NC(=O)c2ccc3c(=O)n4nc(Nc5ccccc5OC)sc4nc3c2)c1	·	·	·	·	-3%	·
COc1ccc(CCNc2nc(C)nc3c2oc2ccccc23)cc1OC	32%	-4%	10µM*	-3%	-4%	-4%
O=C(CSc1nnc(-c2ccccc2)n1Cc1ccco1)Nc1ccc2c(c1)OCCO2	11%	6%	?	-2%	-3%	-2%
CCCCn1c(N)c(-c2nc3ccccc3s2)c2c([N+](=O)[O-])nn(C)c(=O)c21	15%	2%	1µM*	-2%	i	4%
O=C1CCCN1CCC12CC3CC(CC(C3)C1)C2	10%	40µM*	-12%	-2%	-11%	2%
Cc1ccc(-c2cc(-c3ccc4c(c3)OCO4)c(C#N)c(N)n2)o1	-15%	10µM*	21µM*	?	-8%	-20%
Cc1cccn2c(=O)c(/C=C(\C#N)C(=O)NCc3ccco3)c(N3CCCCCC3)nc12	?	6%	?	?	-3%	1%
CCN(CC)S(=O)(=O)c1ccc(C)c(NC(=S)N2CCN(C/C=C/c3ccccc3)CC2)c1	21%	-1%	12µM*	4%	-7%	-4%
COc1ccc(CSc2nnnn2-c2ccccc2)cc1	12%	13%	-4%	-4%	-9%	1%
COc1ccc(O)c(/C=N/NC(=S)Nc2cccc(S(=O)(=O)N(C)C)c2)c1	?	-16%	?	?	-4%	-2%
COc1cccc(-n2cc(C(=O)Oc3ccc(F)cc3)c3ccccc3c2=O)c1	·	·	·	·	2%	·
Cc1ccc(S(=O)(=O)Cc2ccc(C(=O)N3CCN(Cc4ccccc4)CC3)o2)cc1	·	-5%	18µM*	·	·	?
O=C(O)CSCCOc1ccc(OCCSCC(=O)O)cc1	1%	2%	-5%	-2%	1%	-1%
CC(NC(=O)CCCCCCN1C(=O)c2ccccc2C1=O)c1ccc2c(c1)CCCC2 (stereo not given)	3%	?	23µM*	9%	2%	0%
COc1ccc(C2CCCN2C(=O)Nc2ccc(C)c(C)c2)cc1OC (stereo not given)	?	16%	?	-5%	0%	-4%
CCCn1c(SCC(=O)Nc2sc(C)c(C)c2C#N)nnc1C(C)C	-16%	-1%	21µM*	-2%	4%	0%
CCN(CC)S(=O)(=O)c1ccc(OC)c(NC(=O)C(C)Oc2ccc3c(C)cc(=O)oc3c2)c1 (stereo not given)	2%	3%	21µM*	?	-8%	0%
O=C(C[n+]1ccccc1)c1ccc(-c2ccccc2)cc1	5%	1%	0%	1%	-3%	2%
COC(=O)C1=C(C)N=c2s/c(=C/c3ccoc3)c(=O)n2C1c1ccccc1 (stereo not given)	?	22µM*	·	?	-4%	·
CCN(CC)S(=O)(=O)c1ccc(C(=O)NNc2nc(-c3ccccc3)c3cc(Br)ccc3n2)cc1	?	4%	23µM*	2%	0%	0%
CCOC(=O)Nc1ccc2c(CN3CCN(S(=O)(=O)c4ccc(C(C)C)cc4)CC3)cc(=O)oc2c1	-9%	·	3%	0%	i	-3%
COn1c(C)c(C(C)=O)c2c3nonc3ccc21	-24%	-7%	21µM*	-2%	-7%	-6%
O=C(CCc1cn(Cc2ccccc2Cl)c2ccccc12)NC1CCCCC1	·	·	·	·	7%	·
O=C(c1ccc(S(=O)(=O)c2ccccc2Cl)c([N+](=O)[O-])c1)N1CCN(Cc2ccccc2)CC1	-11%	11µM*	23µM*	2%	2%	-3%
SMILES	Rango release inh	PKM2 activator	ELG1 DNA repair	Rango complex inh	Tb PGK inh	Tb PFK inh
Cc1csc(SCC(=O)c2ccc(S(=O)(=O)N3CCOCC3)cc2)n1	-11%	28µM*	-2%	5%	-2%	-1%
CCN(CC)CCCNc1nc2cc(OC)c(OC)cc2c2nc(-c3cccnc3)nn12	-1%	-2%	-17%	2%	17%	-2%
O=C(NCc1ccc2c(c1)OCO2)C(=O)NCC(c1ccco1)N1CCN(c2ccccc2)CC1 (stereo not given)	5%	2%	?	-4%	-2%	2%
COc1cc2oc(=O)cc(-c3cccc(-c4cccc(C)c4)c3)c2c(OC)c1OC	0%	·	21µM*	0%	-3%	0%
COc1cc(NC(=O)c2ccccc2)c(OC)cc1Cl	-7%	-5%	-8%	-4%	i	2%
CCOC(=O)CSC1=NC(=O)/C(=C/c2ccc(OC)cc2)S1	-25%	26%	?	?	-8%	2%
COc1ccc(/C=N/NC(=O)c2ccccc2OC)cc1COc1ccccc1[N+](=O)[O-]	-3%	-3%	13µM*	1%	-2%	-4%
CC(Sc1nnc(C(C)Oc2ccc(F)cc2)o1)C(=O)NCc1ccc2c(c1)OCO2 (stereo not given)	·	·	·	·	i	·
CCOC(=O)N1CCc2c(sc(NC(=O)c3ccc(S(=O)(=O)N4CCCC4)cc3)c2C#N)C1	?	2%	16µM*	?	-2%	-2%
Cc1cc(C)nc(/N=C(\N)Nc2cccc(OCc3ccccc3)c2)n1	5%	-5%	21µM*	0%	-4%	-3%
CNC(=O)c1nc(C)c(C2(C)CC(c3ccccc3)=NO2)s1 (stereo not given)	-13%	7%	27%	-1%	3%	-6%
CC(=O)Nc1ccc2nc(NC(=O)c3ccco3)sc2c1	4%	-22%	?	0%	i	0%
O=C(CN1CCN(Cc2ccccc2Cl)CC1)N=Nc1c(O)[nH]c2ccccc12	-2%	2%	21µM*	-2%	2%	4%
c1coc(-c2nc3nc4ccccc4nc3n2-c2ccc3c(c2)OCCO3)c1	-10%	?	16µM*	-4%	13%	0%
O=[N+]([O-])c1ccc(Nc2nc(N/N=C/c3cccc(F)c3)nc(N3CCCC3)n2)cc1	-7%	0%	4.6µM*	-1%	-9%	21%
